This is a sample that favours compounds with a hit; in the whole collection about 12% have one here.
Sfp PPTase inh – blocks B. subtilis Sfp PPTase activity; Potency, µM, for the others: largest response in the series, negative = inhibition, actives largely listed as inhibitors; Biochemical Sfp PPTase activity, qHTS; Q9F4F7; hit rate 3.5% among 310,000;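 note: the enzyme is Sfp with the accession as filed and its product quenches rhodamine fluorescence; 0% = enzyme reaction without inhibitor and -100% = no enzyme wells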
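Step 1, compound plus 15 nM Sfp-PPTase, 15 min, room temperature. Step 2, add rhodamine-CoA (5 uM) and BHQ-2-YbbR (12.5 uM). Step 3, read 525/598 nm fluorescence at 0 and 30 min.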
G9a inh – blocks human histone lysine methyltransferase G9a | hit rate 8.8% among 350,000 | Q96KQ7 | G9a H3K9 monomethylation, AlphaScreen, 2 h | Potency, µM (series often up to 102 µM), without a hit: at the highest dose activity, negative = inhibition, most hits filed as inhibitors; note: % is set by controls: 0 for no effect and ±100 for the full control effect; nearly all actives have a fitted effect of over 75% in size
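AlphaScreen read-out: biotin-H3K9 peptide (500 nM) methylation by 20 nM enzyme with 20 uM SAM, 2 h at room temperature after 15 min compound preincubation; anti-monomethyl H3K9 antibody plus donor/acceptor beads, 10 min dark.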
BAZ2B block – blocks human BAZ2B; Q9UIF8; AlphaScreen BAZ2B-H3K14Ac peptide displacement; Potency, µM (titrated, usually from 114 µM), without a hit: at the top dose activity change, negative = inhibition, most hits filed as inhibitors; hit rate 4.4% among 360,000; AID 504333; note: % is set by controls: 0 for no effect and ±100 for the full control effect; nearly all actives have a fitted effect of over 60% in size
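Protein-peptide AlphaScreen: BAZ2B 50 nM, b-H3K14Ac 50 nM, 1x PBS pH 7.4 + 0.01% Tween-20. Preincubation 30 min RT; cpd 30 min RT (top 110 uM); beads 20 min RT, light-protected.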
HP1b chromo inh – blocks HP1-beta chromodomain binding to methylated histone tails; hit rate 0.56% among 390,000; AID 540317; P83916; AlphaScreen HP1-beta / biotin-H3K9me3 peptide binding; Potency, µM (titrated, usually from 114 µM), without a hit: at the highest dose activity change, negative = inhibition, actives largely listed as inhibitors; note: nearly all actives have a fitted effect of over 70% in size
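HP1-beta protein (50 nM final) preincubated 30 min at room temperature with biotinylated H3(1-18)K9me3 peptide (50 nM) in PBS pH 7.4, 0.01% Tween-20, then compound added for 30 min. AlphaScreen streptavidin donor/nickel chelate acceptor beads (10 ug/mL final), 30 min dark, luminescence read.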
JMJD2A Tudor – inhibitors of human JMJD2A Tudor domain. hit rate 4.4% among 390,000. AID 504339. AlphaScreen JMJD2A-Tudor / H3K4me3 peptide binding. O75164. Potency, µM (top dose mostly 114 µM), for the others: at the top dose activity change, negative = inhibition, actives largely listed as inhibitors; note: % is set by controls: 0 for no effect and ±100 for the full control effect; nearly all actives have a fitted effect of over 50% in size
* marks the source's active call; other numbers are inactive results; ? = inconclusive; · = not tested or not shown; [ ] = another dose, or the depositor's remark. Calls come from the whole dose curve; as a rule, active = well fitted curve in the direction sought with a large enough effect; inconclusive = small, poorly fitted or top-dose-only effect, or another doubt; inactive = no such curve, though single readings can be large; an effect the other way counts as inactive or inconclusive. Potency is the fitted concentration of half-maximal effect.

SMILES	Sfp PPTase inh	G9a inh	BAZ2B block	HP1b chromo inh	JMJD2A Tudor
COc1cccc(CNC2CCCCCCC2)c1OC	-4%	·	?	-29%	35µM*
C/C(=C\c1ccccc1)CN1CCN(c2ccccc2F)CC1	?	?	-38%	?	5µM*
COC(=O)c1sc(N2C(=O)c3oc4ccc(C)cc4c(=O)c3C2c2ccc(OC)cc2)nc1C (centres undefined)	·	4%[59 µM]	-1%	39%	5%
CCOC(=O)c1cc2sccc2n1CC(=O)Nc1ccc(OC)cc1OC	10%	13µM*	-7%	16%	-22%
Cn1cccc1/C=N/NC(=O)c1cc(-c2cccs2)nc2ccccc12	?	32µM*	22µM*	?	?
O=C1CN(C(=O)COc2ccc(Br)cc2F)c2ccccc2N1	2%	45µM*	9%	22%	-17%
COc1cccc(-c2nccc(NC3CCNCC3)n2)c1	2%	·	·	·	·
Cn1nccc1C(=O)N1CCCC(N2CCN(c3cccc(C(F)(F)F)c3)CC2)C1 (centres undefined)	19%	?	-13%	·	·
O=C(NCCCn1ccnc1)c1cn(-c2ccccc2)nc1-c1ccc(F)cc1	-1%	21%	-2%	-9%	?
O=C(CN1C(=O)COc2ccc(Cl)cc21)Nc1cccc(C(=O)O)c1	·	0%[59 µM]	3%	17%	-15%
CCc1nnc(NC(=O)c2cc(=O)c3cc(C)c(C)cc3o2)s1	·	-8%[59 µM]	-4%	27%	-2%
Cc1c(P(=O)(c2ccccc2)c2ccccc2)c2ccccc2n1C	·	·	·	·	22µM*
Cc1ccc(CN2CCN(/N=C/c3ccc(Cl)c([N+](=O)[O-])c3)CC2)cc1	3%	14µM*	14µM*	?	45µM*
O=C(COc1ccc(Br)cc1Cl)NCCCN1CCOCC1	14%	-23%	0%	35%	-9%
Cc1cc(=O)[nH]c(NN=C2C3CC4CC(C3)CC2C4)n1	45µM*	2.5µM*	8%	43%	?
Fc1ccc(OCCCCCn2ccnc2)cc1	-11%	13%	-26%	18%	-18%
CCOc1ccccc1N1CCN(C(=O)c2ccc3c(c2)OCO3)CC1	14%	20%	-10%	16%	-12%
COC(=O)c1sccc1NC(=O)c1cccnc1	-2%	1%[59 µM]	3%	-1%	89µM*
Cc1cccc(C(=O)c2c(N)sc3c2CCCC3)c1	45µM*	32µM*	-36%	-30%	?
Cc1nc(-c2ccc(S(=O)(=O)N3CCN(c4cccc(Cl)c4)CC3)cc2)co1	·	-33%[59 µM]	-6%	-1%[57 µM]	-26%
CCOC(=O)CCc1ccc(NC(=O)/C=C/c2ccc([N+](=O)[O-])o2)cc1	·	·	·	21%	-16%
N#Cc1ccc(OCC(=O)Nc2ccncc2)cc1	-24%	50µM*	-11%	35%	-2%
COc1cc(OC)c(/C=N/NC(=O)c2ccc(NC(C)=O)cc2)cc1Br	14%	-4%	-3%	38%	-12%
COc1ccc2c(C)cc(SCC(=O)Nc3ccc(Cl)cn3)nc2c1	-17%	13µM*	-25%	-11%	-25%
COCCn1c(C)cc(/C=C2/SC(=O)N(C(C)C(=O)OC)C2=O)c1C (centres undefined)	5%	?	?	-6%	?
SMILES	Sfp PPTase inh	G9a inh	BAZ2B block	HP1b chromo inh	JMJD2A Tudor
CCSC(=Nc1ccccc1)C1=C(O)COC1=O	11%	35µM*	?	38%	-34%
Cc1sc2ncnc(N3CCC(C(=O)Nc4ccc(Cl)cc4Cl)CC3)c2c1C	·	56µM*	-2%	19%	-10%
Nc1nnc(-c2ccc(Cl)c([N+](=O)[O-])c2)s1	-19%	45µM*	-20%	2%	-21%
CCC1Oc2ccc(C)cc2N(CC(=O)NCCc2ccccc2)C1=O (centres undefined)	·	0%[59 µM]	1%	-6%	-9%
CCOC(=O)C1CCCN(Cc2ccc3c(c2)OCO3)C1 (centres undefined)	-19%	8.9µM*	50µM*	25µM*	2.5µM*
CCn1c(=O)cc(SCC(=O)N2CCN(C3CCCCC3)CC2)c2ccccc21	6%	-6%[59 µM]	2%	24%	-11%
CCOC(=O)c1c(N)sc2c1CCSC2	-29%	50µM*	?	-10%	-33%
COc1cccc(/C=C/C(=C2/C(=O)N(c3ccccc3)N=C2C)c2ccc(Br)cc2)c1OC	9%	?	1.3µM*	-21%	-31%
O=C(NCCC1CCCCN1S(=O)(=O)c1ccccc1)C(=O)NCc1ccc(F)cc1 (centres undefined)	·	?	-16%	15%	-15%
CC(=O)NC1=NN(C(C)=O)C(C)(c2ccccc2)S1 (centres undefined)	9%	?	45µM*	9%	-2%
COc1ccc(S(=O)(=O)N2CCN(c3nc(-c4cccs4)nc4ccccc34)CC2)cc1	·	·	·	36%	-20%
Cc1nn(C)cc1/C=C1\SC(=S)NC1=O	-13%	?	14%	38%	-13%
C=CCc1cc(C)ccc1OCCOCCn1ccnc1	-18%	10µM*	32µM*	28µM*	3.2µM*
O=C(CCS(=O)(=O)c1ccc(Br)cc1)N1CCN(c2ccc(F)cc2)CC1	10%	50µM*	56µM*	14%	-10%
CCOCc1[nH]c(=S)[nH]c(=O)c1Cc1ccc(OCC)cc1	?	·	0%	3%	-7%[11.4 µM]
O=C(COC(=O)C1(c2ccccc2F)CCCC1)N1CCN(C(=O)c2ccco2)CC1	2%	50µM*	1%	0%	-2%
O=[N+]([O-])c1ccc(O)c(Nc2ncnc3ccc(Br)cc23)c1	7%	?	?	?	-31%
CCOC(=O)C1CCCN(c2c(NCCCN(C)c3ccccc3)c(=O)c2=O)C1 (centres undefined)	-1%	56µM*	0%	34%	-13%
COc1cc2c(cc1OC)C(COc1ccc3c(C)cc(=O)oc3c1)N(C(=O)Cc1ccccc1)CC2 (centres undefined)	·	22%[59 µM]	0%	38%	-2%
CCc1ccc(OCCn2ccnc2)cc1	-7%	22µM*	?	?	28µM*
COc1cccc(-n2c(-c3ccc(Cl)cc3)cc3c2CC(C)(C)CC3=O)c1	·	?	8.9µM*	-21%	8.9µM*
COc1ccccc1CN1CCC2(CC1)CCN(C(=O)c1ccco1)CC2	2%	-6%[12.7 µM]	·	·	·

Compound activity deposited in PubChem by National Center for Advancing Translational Sciences (NCATS).
